Methyltransferases – Primary Screen for Target Class Profiling of Small Molecule Inhibitors of Methyltransferases; purified enzyme, MTase-Glo SAH luminescence; hits give low values; calls only at 40 µM; 25,000 compounds, 3.9% hits; call rule not given here
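Each enzyme was assayed with SAM and its substrate. SAH formation detected by MTase-Glo luminescence; single-point 40 uM screen[…].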
MTase-Glo ctr – detection enzyme interference, methyltransferase counter-screen; 180 compounds, 6% hits; MTase-Glo coupled enzymes, SAH conversion luminescence, no MTase; Potency, µM (titrated, usually from 57.3 µM), for the others: at the top dose activity change, negative = inhibition, most hits filed as inhibitors; shares compounds with Methyltransferases; active = well fitted inhibition curve with a large enough effect; inconclusive = small, poorly fitted or top-dose-only effect; note: potency is the fitted concentration of half-maximal effect
* hit, by the source's call; i = inactive; ? = inconclusive; + = active, no number; [ ] = remark or other dose. Only a selection was taken, and hits are over-represented in it overall. % is set by controls: 0 for no effect and ±100 for the full control effect.

SMILES	Methyltransferases	others
COc1ccc(CNC(=O)c2ncn3c2C(=O)N(C2CC2)C(C)(C(=O)NCc2cccc(C)c2)C3)cc1 (stereo not drawn)	i
COc1ccc(NC(=O)N2CCn3c(C)ccc3C2C(C)C)cc1OC (stereo not drawn)	i
CC1CCCCC1NC(=O)C1(C)Cn2c(cc3sccc32)C(=O)N1Cc1ccccc1Cl (stereo not drawn)	i
CCCSCCCN1C(=O)c2cc3sccc3n2CC1(C)C(=O)NC1CCCCCCC1 (stereo not drawn)	i
CN1C(=O)c2cc(C(=O)NCc3ccccc3Cl)nn2CC1(C)C(=O)NC1CCCC1 (stereo not drawn)	i
COc1ccc(N2C(=O)c3cc4sccc4n3CC2(C)C(=O)NC2CCCCC2)cc1OC (stereo not drawn)	i
COCCn1ccc2c(C3=CCOCC3)nc(-c3cccc4[nH]ccc34)cc21	+	MTase-Glo ctr=-6%[85.7 µM]
CCOC(=O)c1cc2n(n1)CC(C)(C(=O)NCc1ccc(F)cc1)N(c1ccc(OC)cc1)C2=O (stereo not drawn)	i
COc1ccccc1CC(=O)N1CCCc2ncc(C(=O)Nc3cccc(Cl)c3)cc21	+	MTase-Glo ctr=4%[85.7 µM]
O=C(c1ccc2c(=O)nc3c(-c4ccccc4)n[nH]n3c2c1)N1CCN(c2ccccn2)CC1	i
Cc1cc(C)c(NC(=O)Cn2c(=O)oc3cc(S(=O)(=O)N4CCCC4)ccc32)c(C)c1	i
COc1ccc2c(c1)CC(NS(=O)(=O)c1ccc(C)cc1)CO2 (stereo not drawn)	i
CCCCCOc1ccc2c(-c3ccccc3)cc(=O)oc2c1	i
COc1ccccc1N1CCN(CCN(C(=O)c2ccc(F)cc2)c2ccccn2)CC1	i
Cc1cnc(C2CC2)n1C1CCCN(C(=O)c2ccoc2)C1 (stereo not drawn)	i
COCc1nc2nc(-c3ccccc3)c(-c3ccc(O)c(F)c3)cc2n1C	+	MTase-Glo ctr=-6%[85.7 µM]
CCNc1nc2c(s1)C(c1cccc(F)c1)CC(=O)N2 (stereo not drawn)	+	MTase-Glo ctr=?
COc1ccccc1CNC(=O)C1(C)Cn2c(cc3ccccc32)C(=O)N1CCN1CCOCC1 (stereo not drawn)	i
C=Cc1ccc(Cn2nc3n(C(C)C)c(=O)c4ccc(C(=O)NC5CCCC5)cc4n3c2=O)cc1	i
COc1ccccc1CNC(=O)C1c2c(n(C)c3ccccc23)SCC(=O)N1c1ccc(C)cc1Cl (stereo not drawn)	i
Cn1cc(C(=O)OCC2CCN(CCNS(C)(=O)=O)CC2)c2ccccc21	i
CC(C(=O)N1CCN(c2ccccc2)CC1)n1ccc2cc(S(=O)(=O)N3CCCC3)ccc21 (stereo not drawn)	i
CCOc1ccc(N2C(=O)c3cc4sccc4n3CC2(C)C(=O)NC2CCCC(C)C2C)cc1 (stereo not drawn)	i
O=C(c1ccc(Cl)cc1)N1CC2(CCN(CC3CC3)CC2)Cc2ccccc21	+	MTase-Glo ctr=-1%
CCCC1c2cccn2CCN1C(=O)Nc1ccc(C)c(C)c1 (stereo not drawn)	i
SMILES	Methyltransferases	others
CC1CC(C)CN(S(=O)(=O)c2ccc3c(c2)oc(=O)n3CC(=O)NCc2cccs2)C1 (stereo not drawn)	i
COCCCNC(=O)c1cnc2c(c1)N(C(=O)Cc1cn(C)c3ccccc13)CCC2	i
COC(=O)C1=COC(O[C@@H]2O[C@H](CO)[C@@H](O)[C@H](O)[C@H]2O)C2C(C)C(=O)CC12 (stereo partly drawn)	i
CC(C)CCNc1nc2c(-c3ccc(Cl)cc3)nnn2c2ccccc12	i
Cn1nccc1-c1cc2c(cn1)CN(Cc1ccncc1)CCN2	+	MTase-Glo ctr=-3%[85.7 µM]
OCC1(CC2CC2)CCCN(Cc2ccc(C(F)(F)F)nc2)C1 (stereo not drawn)	i
O=C(CCn1ccc2cc(S(=O)(=O)N3CCCCC3)ccc21)N1CCC(N2CCCCC2)CC1	i
OC1(Cn2ccnc2)CCN(Cc2ccccc2Cn2cccn2)CC1	+	MTase-Glo ctr=-1%
CCCn1c(=O)c2ccc(C(=O)NC(C)C)cc2n2c(SCC(=O)Nc3ccc(Cl)cc3)nnc12	i
CCNC(=O)C(CC)n1ccc2cc(S(=O)(=O)N3CCCCC3)ccc21 (stereo not drawn)	i
Cc1ccc(CCNC(=O)c2cc3n(n2)CC(C)(C(=O)NCc2ccc(C)cc2)N(C)C3=O)cc1 (stereo not drawn)	i
CCc1cc2c(cc3n2CC(C)(C(=O)NC2CCCCCC2)N(c2ccc(C)c(C)c2)C3=O)s1 (stereo not drawn)	i
Cc1sc2ccn(CC(C)C)c(=O)c2c1C(=O)N1CCCCC1	i
CC(C)OCCCN1C(=O)c2ccc(-c3ccco3)n2CC1(C)C(=O)NC1CCCCCC1 (stereo not drawn)	i
CCc1ccc(N2C(=O)c3cc4occc4n3CC2(C)C(=O)NC2CCCCC2)cc1 (stereo not drawn)	i
COc1ccc(CN2CCCC3(CC(c4cccc(C(F)(F)F)c4)=NO3)C2)cc1 (stereo not drawn)	i
CN1C(=O)c2cc(C(=O)NCCc3ccc(Cl)cc3)nn2CC1(C)C(=O)NC1CCCCC1 (stereo not drawn)	i
c1ccc(CNc2cc(-c3cc(N4CCCCC4)ncn3)c3cc[nH]c3n2)nc1	+	MTase-Glo ctr=-9%
COc1ccc(-c2[nH]ncc2CN2CC[C@H]3CC[C@@H](C2)N3)cc1	+	MTase-Glo ctr=-2%
O=c1n(CCN2CCCC(N[S+](=O)([O-])c3ccccc3)C2)nc2n1CCCC2 (stereo not drawn)	i
Cc1noc2c(NC3CCN(C)CC3)cc(-c3cccs3)nc12	+	MTase-Glo ctr=5%[85.7 µM]
CCCn1c(=O)c2ccc(C(=O)NC(C)C)cc2n2c(=O)n(CC(=O)N(C)c3ccc(F)cc3)nc12	i
Cc1ccc(S(=O)(=O)c2nnn3c2nc(NCc2ccccc2)c2ccccc23)cc1C	i
NC(N)=NC(=O)c1nc(Cl)c(N2CCCCCC2)nc1N	i
CCc1cccc(NC(=O)c2cc3n(n2)CC(C)(C(=O)NC2CCCCC2)N(C)C3=O)c1 (stereo not drawn)	i
SMILES	Methyltransferases	others
O=[S+]1([O-])NC2(CCCN(Cc3c(F)cccc3Cl)C2)COc2ccccc21 (stereo not drawn)	+	MTase-Glo ctr=-7%
CC(C)CCN1C(=O)CSc2c(c3ccccc3n2C)C1C(=O)NCc1ccccc1 (stereo not drawn)	i
COc1ccc(OC)c(CNC(=O)c2cc3n(n2)CC(C)(C(=O)NCCC(C)C)N(C)C3=O)c1 (stereo not drawn)	i
O=C(OC[C@H]1O[C@H](O[C@]2(CO)O[C@H](CO)[C@@H](O)[C@@H]2O)[C@H](O)[C@@H](O)[C@@H]1O)c1ccc(O)cc1	i
COc1ccccc1-c1cccc(CN2CCC(NC(C)=O)CC2)c1	i
COc1cccc(CN2C(=O)c3cc4oc(C)cc4n3CC2(C)C(=O)NC2CCCCCCC2)c1 (stereo not drawn)	i
Cc1cccc(NC(=O)CN(C)S(=O)(=O)c2ccc3[nH]c4c(c3c2)CCCC4)c1	i
COc1cccc(-c2nnc3n(CCc4ccccc4)c(=O)c4ccccc4n23)c1OC	i
COc1ccc(F)cc1-c1cccc(C(=O)NCC(=O)NCc2cccs2)c1	i
COCCNC(=O)CCn1ccc2cc(S(=O)(=O)N3CCCCC3)ccc21	i
